Source: PubChem
TRHR enhancer = qHTS for Small Molecule Agonists and Allosteric Enhancers of Human TRH Receptor: Primary Screen for Enhancers; Thyrotropin-releasing hormone receptor (Homo sapiens), P34981; AID 493056, 2011; TRHR cells, fluo-8 calcium fluorescence, EC20 TRH enhancement; 0.66% of 360,000 active; enhancement, % at 2 µM; in the data active means enhancement above about 30%; further: 0% is about no effect
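Enhancer read-out: after compound pinning and an initial kinetic agonist-mode read, an EC20 of TRH (10 nM final) was injected and fluo-8 calcium signal (Ex 480/Em 530) followed at 1 s/cycle for 100 cycles in TRHR-expressing cells.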
D1 ag = Allosteric Agonists of the Human D1 Dopamine Receptor: qHTS | 1% of 360,000 active | HEK293 T-REx D1 cells, calcium flux, agonist mode | D(1A) dopamine receptor (Homo sapiens), P21728 | activation, % at 2 µM; further: 0% is about no effect
Target sequence (P21728 whole entry, looked up): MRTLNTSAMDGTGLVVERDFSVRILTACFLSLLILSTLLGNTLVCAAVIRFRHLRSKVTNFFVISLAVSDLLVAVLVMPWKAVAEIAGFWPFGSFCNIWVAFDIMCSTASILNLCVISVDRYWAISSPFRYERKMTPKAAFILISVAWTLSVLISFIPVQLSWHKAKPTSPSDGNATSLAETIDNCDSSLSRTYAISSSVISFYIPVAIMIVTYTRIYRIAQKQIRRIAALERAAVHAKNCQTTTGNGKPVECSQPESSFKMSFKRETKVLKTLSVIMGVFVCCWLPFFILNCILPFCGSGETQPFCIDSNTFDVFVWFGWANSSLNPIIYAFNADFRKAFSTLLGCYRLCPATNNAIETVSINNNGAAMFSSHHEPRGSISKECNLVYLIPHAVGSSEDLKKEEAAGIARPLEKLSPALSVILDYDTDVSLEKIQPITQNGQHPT
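Agonism was scored from calcium flux recorded over 180 s (1 read/s) after pintool compound addition, following a 10-cycle baseline. Cells were inducible force-coupled HEK293 TREx D1, plated overnight at 30 C and loaded with no-wash calcium dye.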
TRHR ag = qHTS for Small Molecule Agonists and Allosteric Enhancers of Human TRH Receptor: Primary Screen for Agonists; 0.18% of 360,000 active; activation, % at 2 µM; TRHR cells, calcium flux fluo-8, FDSS agonist mode; Thyrotropin-releasing hormone receptor (Homo sapiens), P34981; further: 0% is about no effect
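TRHR-expressing cells, plated overnight in medium with 10% serum, were loaded with fluo-8 calcium dye at room temperature. After a 10 s baseline, library compound was pin-added and calcium release was recorded kinetically (ex 480/em 530) as agonist response.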
D1 potentiator = Potentiators of Human D1 Dopamine Receptor: qHTS. HEK293 TREx D1 cells, calcium flux, dopamine EC20 potentiation. potentiation, % at 10 µM. 0.036% of 360,000 active. AID 504651, 2011; in the data active means potentiation above about 30%; further: 0% is about no effect
D1 antag = Antagonist of Human D 1 Dopamine Receptor: qHTS; HEK293 TREx D1 cells, calcium flux, dopamine EC80; stronger effect = lower value; D(1A) dopamine receptor (Homo sapiens), P21728; 3.2% of 360,000 active; activity change, negative = inhibition, % at 10 µM; in the data active means activity change below about -30%; further: on the % scale 0 is the no-effect control and ±100 the full control effect
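Antagonism measured as reduced calcium response to an EC80 dopamine addition following 180 s compound pre-read; cells were inducible HEK293 Trex D1 plated overnight at 30 C, read kinetically at 1 cycle/sec.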
An asterisk follows results filed as active; · = no result shown; ! = not confirmed by another sample. Only some compounds are listed: those with a hit (about 4.6% of all), similar ones and a draw of the others. Unless noted, no stated cut-off is given here; in the data, active means activation above about 30%; inactive means the rest.

SMILES	TRHR enhancer	D1 ag	TRHR ag	D1 potentiator	D1 antag
CCC1(CC)NC(=O)N(CC(=O)OCC(=O)Nc2ncc(Cl)cc2Cl)C1=O	9	1	0	-16	-64*
COc1ccc(N2CCN(c3ccc(N4C(=O)COCC4=O)cc3[N+](=O)[O-])CC2)cc1	-2	9	0	-10	-31*
O=C(CCc1ccccc1)Nc1cccc([N+](=O)[O-])c1	-2	10	-1	0	-13
Oc1ccccc1C1=Nc2ncnn2C(c2ccc(F)cc2)C1 (stereo unspecified)	-1	0	0	-5	-42*
COc1ccc(Cc2nnc(C(=O)NCCCN3CCN(c4ccccc4F)CC3)o2)cc1OC	15	4	0	-3	-6
Cc1nn(CCCC(=O)NCc2ccccc2)c(=O)c2cc3sccc3n12	2	-2	0	1	-32*
Cc1ccccc1OCC(=O)Nc1ccccc1C(=O)OCc1cc(=O)n2ccsc2n1	0	-1	-1	0	11
CCn1c(SCC(=O)N(C)c2c(N)n(Cc3ccccc3)c(=O)[nH]c2=O)nc2ccccc21	31*	1	1	-3	-4
C=Cc1ccc(Cn2c(=O)cc(C)c3c(C)nn(-c4ccccc4)c32)cc1	-5	14	1	-4	3
Cc1ccc(S(=O)(=O)c2cn(CC(=O)Nc3ccc(Cl)cc3)c3ccc(F)cc3c2=O)cc1C	-3	3	1	-1	6
O=C(NCCCN1CCN(c2ccc(F)cc2)CC1)c1ccc2nc(CCc3ccccc3)oc2c1	2	15	0	-5	-3
CCOc1ccc(Nc2c(S(=O)(=O)c3ccccc3)cnc3ccc(CC)cc23)cc1	-1	2	0	-7	-14
Cc1cc2c(s1)c1cnn(Cc3cc(C(F)(F)F)cc(Cl)c3F)c(=O)c1n2C	6	6	2	-5	-35*
COC(=O)c1sc(N)c(C(=O)OC)c1COC(=O)[C@@H](NS(=O)(=O)c1cccc(Cl)c1)C(C)C	0	-1	-1	2	-13
COc1ccc(CN(Cc2ccco2)C(=O)c2ccccc2F)cc1	-3	1	-1	3	6
S=C(NCCCN1CCOCC1)N1CCN(c2ccccc2)CC1	-1	5	1	11	-4
COCCn1c(CNC(=O)c2cc([N+](=O)[O-])ccc2Cl)nc2cccnc21	-1	0	1	-2	-1
Cc1cc(C)nc(N/N=C/c2ccccc2)n1	-5	-1	0	-1	12
COc1ccc(N2CCN(S(=O)(=O)c3ccc(F)c(C(=O)Nc4ccccc4Cl)c3)CC2)cc1	1	-3	0	-1	0
COc1ccc(/C=C(/C(=O)c2ccc(Cl)cc2Cl)n2cncn2)cc1	-5	2	2	-4	2
O=C(NCCN1CCN(c2ccccc2F)CC1)C1c2ccccc2C(=O)N2CCc3ccccc3C12 (stereo unspecified)	1	0	0	-4	-44*
COC(=O)c1ccccc1NC(=O)C1CCN(C(=O)c2ccc(OC)cc2)CC1	-5	1	0	-13	-33*
Cn1c(N)c(C(=O)COC(=O)CCC2CCCC2)c(=O)n(C)c1=O	6	13	0	0	-3
Cc1cccc(NC(=O)Cc2csc(COc3cccc(C)c3)n2)c1	-16	0	-1	0	1
COc1cccc(Cn2c(NCc3ccc(C)cc3)nc3c2c(=O)n(C)c(=O)n3C)c1	10	0	-1	4	9
SMILES	TRHR enhancer	D1 ag	TRHR ag	D1 potentiator	D1 antag
Cc1ccc2oc(=O)c3cc(C(=O)Nc4cccc(C#N)c4)sc3c2c1	2	3	0	-1	-26
Cc1onc(-c2ccccc2)c1C(=O)Nc1ncc([N+](=O)[O-])s1	-4	43*	1	-8	-32*
Cc1ccc(C)c(N2CCN(CCCNC(=O)C3COc4ccccc4C3)CC2)c1 (stereo unspecified)	-6	63*	1	0	-26
O=C(O)CSC1CC(=O)N(c2ccc(Cl)cc2)C1=O (stereo unspecified)	3	2	0	-3	-1
COc1ccc(NC(=O)C2CCN(S(=O)(=O)c3cn(C)cn3)CC2)cc1Cl	-1	-1	0	1	4
CCOC(=O)c1c(Oc2ccc(OC)cc2)nnc(-c2ccccc2)c1-c1ccccc1	-14	6	1	-1	-2
CC(=O)Nc1ccc(-c2ccc(NC(C)=O)c(O)c2)cc1O	-4	0	1	-7	-32*
CCOC(=O)c1ccc(NC(=S)N(CCCN2CCCC(C)C2)Cc2ccco2)cc1 (stereo unspecified)	-9	26	2	-5	-39*
COc1ccccc1CNC(=O)CCNS(=O)(=O)c1ccc2c(c1)oc(=O)n2C	-21	1	1	-7	-36*!
O=S(=O)(N1CCCCCC1)N1CCNCC1	2	4	1	2	2
O=C(CSc1nc(=O)[nH]c2c1CCC2)NCc1ccc(Cl)cc1	3	6	0	12	·
CCOc1cccc(CC(=O)N2CCc3c([nH]c4ccccc34)C2c2ccc(C)cc2)c1OCC (stereo unspecified)	5	2	1	0	-7
CCn1cc(C(=O)NC(C)C2CC3CCC2C3)cn1 (stereo unspecified)	31*	3	1	1	-12
CCN(CC)CCNC(=O)c1ccc(NC(=O)c2ccc(S(=O)(=O)N3CCCCCC3)cc2)cc1	10	1	0	-17	-57*
N#C/C(=C/c1ccc(Cl)cc1)c1nc(-c2ccc(Br)cc2)cs1	-3	2	1	-3	-7
CC1N(C(=O)N(C)C)CCN1S(=O)(=O)c1ccccc1 (stereo unspecified)	36*	2	-1	-2	4
O=C(O)c1ccccc1C(=O)N1CC=C(c2ccccc2)CC1	-1	2	1	-3	-39*
CN(C)c1ccc2nc3c(=O)[nH]c(=O)nc-3n(CC(O)C(O)C(O)CO)c2c1 (stereo unspecified)	4	46*	12	-2	3
Cc1cc(C(=O)NCc2ccccc2Cl)c2ccccc2n1	6	7	-1	-10	-63*
CCCCNc1nc(-c2ccccc2)nc(-n2ccnc2)n1	-3	1	-2	-7	-38*
